In the library only some 2.1% were active in any assay of this set; here they are far more common.
S1P2 antag = S1P2 (human) receptor antagonism; cell-based S1P2 antagonist assay, inhibition at 5 uM; inhibition, % at 5 µM; 97,000 compounds, 0.21% hits; in the data active = inhibition above about 45%;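 also: CRE beta-lactamase reporter cells expressing human S1P2 stimulated with S1P; 0% = agonist at EC80 alone and 100% = agonist plus reference antagonist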
GALR2 ag = activates the human galanin receptor 2 | O43603 | GALR2-expressing cells, agonist activation read-out | activation, % (test concentration not listed) | 140,000 compounds, 0.48% hits; in the data active = activation above about 5%, passing the limit was not always enough;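 also: 0% = vehicle buffer wells and 100% = reference agonist at full effect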
Target sequence (O43603 whole entry, looked up): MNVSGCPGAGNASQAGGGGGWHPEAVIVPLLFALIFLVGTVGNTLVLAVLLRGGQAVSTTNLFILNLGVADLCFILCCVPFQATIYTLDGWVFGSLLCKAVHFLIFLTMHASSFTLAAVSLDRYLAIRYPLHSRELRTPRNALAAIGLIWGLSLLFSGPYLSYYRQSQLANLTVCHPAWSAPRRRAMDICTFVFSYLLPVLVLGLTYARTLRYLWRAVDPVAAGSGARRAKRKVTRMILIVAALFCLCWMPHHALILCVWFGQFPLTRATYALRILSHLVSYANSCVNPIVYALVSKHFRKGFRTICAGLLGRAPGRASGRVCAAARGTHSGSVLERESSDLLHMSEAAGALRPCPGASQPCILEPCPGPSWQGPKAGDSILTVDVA
DAT uptake mod = modulates human dopamine transporter uptake under cocaine; Q01959; LLC-PK1 hDAT cells, [14C]-dopamine uptake with cocaine IC80; actives deviate in either direction; B-score at 10 µM; 110,000 compounds, 1.3% hits; AID 449768;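 active = Z score or B-score, a plate-position-corrected score, falls beyond the plate's 99.7% confidence bounds, in either direction; inactive = both scores lie inside the 99.7% bounds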;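 also: scored against the spread of the other compound wells on the same plate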
GALR2 blocker = blocks the human galanin receptor 2 | GALR2-expressing cells, antagonist mode | 140,000 compounds, 0.39% hits | inhibition, % at 4 µM; in the data active = inhibition above about 27%;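 also: cells stimulated with galanin 1-16 at roughly its EC80; 0% = agonist challenge control and 100% = basal control without agonist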
S1P2 agonist = agonists of human S1P2 receptor. O95136. S1P2-expressing cell line, agonist reporter read-out. activation, % at 4.5 µM. 97,000 compounds, 0.46% hits. AID 729; in the data active = activation above about 16%;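 also: 0% = vehicle low control and 100% = maximal reference agonist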
Starred values were filed as active, the others as inactive; x = no result shown.

SMILES	S1P2 antag	GALR2 ag	DAT uptake mod	GALR2 blocker	S1P2 agonist
CC(SCc1ccccc1)C(=O)N/N=C/c1ccc(OCC(=O)NCc2ccco2)cc1 (configuration not stated)	x	-0.2	x	-3.2	x
CC(O)C1C(=O)OC2(C)CC(C)(C)NC(=S)N12 (configuration not stated)	-2.5	-2.9	-0.0697	24.1	44.0*
Cc1cc(S(=O)(=O)N(Cc2ccccn2)Cc2ccco2)ccc1-n1cnnn1	x	-1.8	2.61*	8.8	x
COc1ccc(N(C(=O)c2ccc(Br)o2)C2C=CS(=O)(=O)C2)cc1 (configuration not stated)	9.3	-0.8	-0.161	8.3	-4.4
Cn1nnnc1SCC(=O)NC(=O)Cc1ccccc1	13.3	-0.9	-0.867	-7.7	-2.2
CCCCC1NC(=S)N(C2CCCCC2)C1=O (configuration not stated)	x	7.1*	x	0.9	x
CC(C)CNC(=O)c1ccc(Cl)c(Cl)c1	-6.2	-0.1	0.138	-2.5	-5.0
COc1ccc(C(OC(=O)c2ccco2)C(=O)NCC2CCCO2)cc1 (configuration not stated)	13.0	-1.7	-7.27*	6.8	1.2
COC(=O)c1ccc(NC(=S)NC2CC3CCC2C3)cc1 (configuration not stated)	x	-1.2	x	-5.3	x
Cc1cc(C)c(-c2cc(NC(=O)CSc3n[nH]c(N)n3)n(-c3ccccc3)n2)cc1C	-2.1	-0.8	3.29*	-2.3	-7.8
CCc1ccc2[nH]c(=O)c(CN(Cc3ccc4c(c3)OCO4)Cc3nnnn3C3CCCC3)cc2c1	0.7	-1.8	0.274	0.6	24.2*
CCOC(=O)c1cnc(-n2nc(C)cc2C)nc1NC1CCCCC1	90.7*	0.1	1.1	-0.1	-11.2
CCCCCCc1cc2cc(-c3nnc(-c4ccccc4O)o3)c(=O)oc2cc1O	x	17.7*	0.476	12.8	x
CCN(CC)c1ccc2cc(C(=O)NNC(=O)c3ccc(S(=O)(=O)N4CCCCC4)cc3)c(=O)oc2c1	x	-0.7	x	-11.6	x
COc1ccc(OC)c(NC(=O)CN2C(=O)NC3(CCOc4ccccc43)C2=O)c1 (configuration not stated)	-4.1	-0.7	1.22	-9.9	-7.9
O=C(Nc1nnc(C2CCCCC2)s1)c1ccco1	13.3	-2.0	-1.74*	-22.1	-3.7
C=CCn1c(=N)c(C(=O)NCCCOC)cc2c(=O)n3ccccc3nc21	-32.6	22.5*	-0.478	-2.9	29.9*
S=C(NCc1ccccn1)Nc1ccc(Cl)c(Cl)c1	46.6*	-1.6	x	0.8	-5.2
COc1ccc(C(OC(=O)c2cccs2)C(=O)NCC2CCCO2)cc1 (configuration not stated)	19.6	-1.5	0.0637	6.3	-6.0
COc1cc2cc(CN(Cc3nnnn3Cc3ccco3)C3CCCCC3)c(=O)[nH]c2cc1OC	21.2	0.2	3*	3.2	-1.6
COC(=O)c1ccc(-c2nc3ccc(C)cc3o2)cc1	6.3	-1.7	-0.466	0.1	-4.0
Cc1ccc(OCCNc2cc(N3CCN(CCO)CC3)ccc2[N+](=O)[O-])cc1C	x	0.3	x	-1.3	x
CCc1ccc2[nH]c3nc(SCC(=O)NNC(=O)c4ccc(C(C)(C)C)cc4)nnc3c2c1	-1.4	-3.5	-0.0351	-0.2	17.2*
COc1ccc(CC(=O)Nc2cccc(-c3nnc(-c4ccccc4)o3)c2)cc1OC	56.1*	-0.7	2.73*	11.6	-6.2
Cc1nn(-c2ccc(F)cc2)c(C)c1NS(=O)(=O)c1ccc(Cl)cc1	2.2	-2.0	0.665	4.9	-3.6
SMILES	S1P2 antag	GALR2 ag	DAT uptake mod	GALR2 blocker	S1P2 agonist
O=C1Nc2ccccc2C12OCCS2 (configuration not stated)	x	x	-0.179	x	x
Cn1c(CSc2nc3ccccc3n2C)nc2ccccc21	7.7	-0.7	0.273	0.2	-3.3
Cc1c(C(=O)Nc2ccc3c(c2)OCCO3)sc2nc(-c3ccccc3)cn12	32.4	0.8	-0.628	8.5	-4.5
CN1CC(c2ccc(Cl)c(Cl)c2)[C@@]2(COc3ccccc3C2=O)[C@@]12C(=O)Nc1ccccc12 (some centres not stated)	13.0	-2.8	-1.84	19.1	-6.0
CC(C)(C)OC(=O)N1CCC2(CC1)Oc1ccc(F)cc1C(=O)C21CC(c2ccc(Cl)cc2)=NO1 (configuration not stated)	x	x	-0.109	x	x
COc1cc2cc(CN(C(=O)Nc3ccccc3)C3CCCC3)c(=O)[nH]c2cc1OC	0.8	-2.5	3.29*	-9.7	-7.1
Nc1ncc2c(n1)CC(c1ccco1)CC2=O (configuration not stated)	13.3	-0.4	-0.276	-1.8	-4.2
COC(=O)c1ccc(-c2ncc(-c3cccc4ccccc34)o2)cc1	-15.3	-2.9	3.03*	0.8	-1.8
CC(=O)Oc1cc2oc(=O)cc(C)c2cc1OC(C)=O	-16.7	6.0*	-0.555	-2.3	0.1
Clc1ccc(C2=Nn3c(nnc3-c3cccs3)SC2)cc1	-20.5	-0.6	-0.145	-1.0	-2.0
COc1cc2c(cc1NC(=O)CCCCCN1C(=O)CCC1=O)oc1ccccc12	-6.1	-2.2	1.61	-5.8	-1.7
O=C1c2cccc3cccc(c23)C(=O)N1c1nccs1	11.8	-1.4	-0.886	-14.5	0.0
COc1ccccc1N(CC(=O)NCc1ccccc1)C(=O)CCC(=O)Nc1cc(C)ccn1	16.2	-0.8	2.5*	2.1	-3.8
COCCn1c(C2CCCCC2)nc2sc3ccccc3c(=O)c2c1=O	5.9	-2.5	1.75	8.9	-5.6
O=c1c(Cc2ccc(Cl)cc2Cl)c(O)ccn1Cc1ccc(Cl)cc1	7.1	-0.8	0.31	-3.8	-7.1
Cc1ccc(S(=O)(=O)/N=C(/Nc2c(C)n(C)n(-c3ccccc3)c2=O)c2ccc(Cl)cc2)cc1	15.8	-1.1	5.56*	3.7	-3.6
CCn1c(=S)sc2c(=O)[nH]c(C)nc21	20.6	0.1	-9.03*	-7.9	-7.1
c1ccc(-n2ncc3c(NCc4cccnc4)ncnc32)cc1	7.2	-2.0	2.56*	6.8	-2.5
NC(=O)C1CCN(c2ccc3c(c2)S(=O)(=O)c2ccccc2C3=O)CC1	x	x	-0.61	x	x
Cc1ccc(O)c(-c2cc(C(F)(F)F)[nH]n2)c1	3.5	-1.6	0.342	0.8	-0.6
NC(=O)CSc1nnc(C2CC2)n1-c1ccccc1	2.7	0.1	-9.26*	0.6	-3.8
CCOC(=O)c1ccc(N2C(=O)C3CC=CCC3C2=O)cc1 (configuration not stated)	-6.2	1.6	7.85*	-7.9	-2.4
COc1ccc(N2C(=O)CSC2c2ccncc2)cc1 (configuration not stated)	x	-0.6	-7.41*	10.1	x
O=C(c1cccn(Cc2ccc(Cl)c(Cl)c2)c1=O)N1CCOCC1	6.5	-3.7	-0.435	12.6	-5.9
C=CCn1c(SCC(=O)NC(=O)NCc2ccco2)nc2sc(C)c(C)c2c1=O	-25.0	6.2*	-0.118	-8.1	-0.8
COCCn1c(=NC(C)=O)sc2cc([N+](=O)[O-])ccc21	x	6.2*	x	1.1	x
COc1ccc(OC)c(S(=O)(=O)NCCOC23CC4CC(CC(C4)C2)C3)c1	x	-1.4	x	-8.3	x
COc1ccc(S(=O)(=O)Cc2ccc(C(=O)N3CCc4ccccc4C3)o2)cc1	4.8	-2.3	2.42*	-11.4	-7.5
